Laboratory results reported in PubChem BioAssay.
Values without a mark were called inactive. The rule behind the calls is not given here. Where a SMILES comes first, the peptide text is derived from it. [ ]: non-standard residue; d: D form. ξ: configuration not given here. ξV = CC(C)C(N)C(=O)O

What follows are compounds tested against Pantothenate synthetase (Mycobacterium tuberculosis (strain ATCC 25618 / H37Rv)) (UniProt P9WIL5) (assay: Coupled enzyme confirmation of inhibitors against recombinant Mtb PanC (AID 375;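 note: 0% = full reaction with vehicle and 100% = no enzyme background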)). Conditions: coupled enzyme assay; at 10 µM, hits give high values.
Sequence of Pantothenate synthetase (Mycobacterium tuberculosis (strain ATCC 25618 / H37Rv)) (P9WIL5 whole entry, looked up): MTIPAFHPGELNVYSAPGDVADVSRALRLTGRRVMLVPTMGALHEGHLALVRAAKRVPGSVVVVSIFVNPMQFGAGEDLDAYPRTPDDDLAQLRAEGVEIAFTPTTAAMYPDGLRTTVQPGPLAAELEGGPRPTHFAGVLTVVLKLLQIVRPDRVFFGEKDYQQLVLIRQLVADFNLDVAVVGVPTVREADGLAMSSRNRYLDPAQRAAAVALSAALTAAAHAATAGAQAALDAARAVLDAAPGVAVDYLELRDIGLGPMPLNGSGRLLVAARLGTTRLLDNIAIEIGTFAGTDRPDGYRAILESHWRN

Row | Compound | inhibition
1 | CC(=O)NC(C(=O)NCC(N)=O)C(C)C (centres undefined) (Ac-[ξV]-Gly-NH2) | 0%
2 | CCOC(=O)N1CCN(C(=O)c2csc3c2CCCCC3)CC1 | 0%
3 | O=C(O)CN(c1ccccc1)C1SC(=O)NC1=O (centres undefined) | 0%
4 | COc1ccccc1C(=O)NCC(=O)Nc1ccccc1 | 0%
5 | CCN(CC)c1ccc(CNc2ccc(Br)cn2)cc1 | 0%
6 | O=C(NC1CCCC1)C1CC1c1ccccc1 (centres undefined) | 0%
7 | Cc1cc(NC(=O)c2ccc(Cl)cc2)no1 | 0%
8 | CN(Cc1nc(-c2ccncc2)no1)S(=O)(=O)c1ccc(Cl)cc1 | 0%
9 | CCC1CCCCN1C(=O)C1CC(c2cc(Cl)c(OC)cc2OC)=NO1 (centres undefined) | 1%
10 | O=C(CCc1ccc(S(=O)(=O)N2CCOCC2)cc1)NCCc1ccccn1 | 0%
11 | C=CCOc1ccccc1/C=c1\sc2nc(=O)c(C)nn2c1=O | 0%
12 | COc1ccc2c(c1)C(=O)N(c1ccccc1OC)C(=O)C2 | 0%
13 | CSC1=N/C(=C\C=C\c2cccs2)C(=O)S1 | 1%
14 | Cc1[nH]c2ccccc2c1Cc1nnc(SCC(=O)NCc2ccco2)o1 | 1%
15 | CCc1nnc(NC(=O)CSc2nc(-c3ccc(OC)cc3)ns2)s1 | 0%
16 | Cc1nnc(SCC(=O)Nc2ccc(Br)cn2)[nH]c1=O | 1%
17 | Cc1cc(C)n(CC(=O)NC2CCCCC2)n1 | 0%
18 | O=c1c2cn[nH]c2nc(SCc2ccc3c(c2)OCCO3)n1-c1ccccc1 | 3%
19 | Cc1ccc(-n2ncc3c(=O)[nH]c(SC(C)C)nc32)cc1 | 0%
